The list is not random: actives were taken first. Their share in the collection is about 1.4%.
Bcl-xL primary – blocks human Bcl-xL binding to Bim BH3 peptide; Q07817; GST-Bcl-xL / FITC-Bim BH3 peptide fluorescence polarization; inhibition, % at 10.9 µM; 320,000 compounds, 0.7% hits;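 active means inhibition above the mean of all tested compounds plus 3 SD, cutoff set per campaign, cut at about 30% in these data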;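 further: inhibitors lower millipolarization by displacing the labeled peptide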
Target sequence (Q07817 whole entry, looked up): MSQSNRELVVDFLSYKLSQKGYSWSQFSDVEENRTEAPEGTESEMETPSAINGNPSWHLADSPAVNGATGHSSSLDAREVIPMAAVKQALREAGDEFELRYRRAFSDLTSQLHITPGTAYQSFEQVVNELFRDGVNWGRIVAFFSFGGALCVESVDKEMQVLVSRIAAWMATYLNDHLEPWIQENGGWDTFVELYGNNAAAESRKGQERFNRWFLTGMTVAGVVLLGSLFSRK
MEX-5 binding – C. elegans MEX-5 TCR-2 RNA binding activity; Q9XUB2; MEX-5/FITC-TCR2 RNA binding, fluorescence polarization; active compounds read low; activity score (negative = inhibition of binding), % at 10 µM; 300,000 compounds, 0.38% hits;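 active means inhibition past about -25% in most replicates, and total fluorescence under double the plate's negative control median, limit read from the data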
eLon inh – E. coli protease La inhibition. inhibition, % at 7.94 µM. AID 602123. 360,000 compounds, 0.42% hits. purified E. coli Lon protease, fluorescence polarization; in the data active means inhibition above about 13%, passing the limit was not always enough
MCL1-BIM inh – disrupts human MCL1 binding to BIM-BH3 peptide. AID 2057. Q07820. 320,000 compounds, 0.68% hits. GST-MCL1 / FITC-Bim-BH3 fluorescence polarization. inhibition, % at 10.9 µM;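 active means inhibition above the mean inhibition of all tested compounds plus 3 SD, set per campaign, cut at about 40% in these data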;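 further: higher means more loss of mP so more displacement of Bim peptide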
GLD-1 RNA inh – GLD-1-TGE RNA interaction inhibition (C. elegans); Q17339; purified GLD-1 + fluorescein TGE RNA, fluorescence polarization; inhibition, % at 5.96 µM; 320,000 compounds, 0.44% hits; AID 2280;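 active means percent inhibition above a per-plate cutoff, the plate mean of test compounds plus 3 SD, cut at about 30% in these data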
Bcl-xL conf – counter-screen for MCL1 inhibitors: confirmation of human Bcl-xL inhibitors | shares compounds with MCL1-BIM inh | inhibition, % at 10.9 µM | AID 2166 | GST-Bcl-xL / FITC-Bim BH3 peptide FP binding | 1,700 compounds, 54% hits;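 active means inhibition above a cutoff equal to the mean inhibition of all tested compounds plus 3 SD, cut at about 30% in these data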
MCL1 inh confirm – confirmation of human MCL1 and BIM-BH3 interaction inhibitors | shares compounds with MCL1-BIM inh | GST-MCL1 / FITC-Bim-BH3 fluorescence polarization | inhibition, % at 10.9 µM | 1,700 compounds, 61% hits;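 active means inhibition above the average of all tested compounds plus 3 SD, cut at about 40% in these data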
Numbers stand for hits; n = inactive; u = inconclusive; x = no result shown; + = active, no number.

SMILES	Bcl-xL primary	MEX-5 binding	eLon inh	MCL1-BIM inh	GLD-1 RNA inh	Bcl-xL conf	MCL1 inh confirm
CCOC1=C2[C@H](c3ccc(CC)cc3)N(S(=O)(=O)c3ccc(C)cc3)C[C@H]2n2c(=O)n(-c3ccccc3)c(=O)n2C1	x	x	n	x	x	x	x
CCN(CC)Cc1cc(Oc2ccc(O)c(CN(CC)CC)c2)ccc1O	x	x	n	x	x	x	x
O=C1NC(=O)C(c2ccccc2[N+](=O)[O-])=C1Nc1ccc(O)c(Cl)c1	n	n	n	50	n	n	n
Cc1ccccc1OCC(=O)OCC(=O)Nc1ncc(Cl)c(C)c1Cl	n	x	n	41	n	n	47
C[C@H]1Cn2cnc(C(=O)NCC(=O)OC(C)(C)C)c2C(=O)N1	x	x	n	x	x	x	x
O=C(COC(=O)c1ccccc1O)NCCc1c[nH]c2ccccc12	x	x	n	x	n	x	x
O=c1oc(-c2ccco2)nc2ccccc12	n	n	n	n	n	x	x
CCCS(=O)(=O)NC(=O)C1(C)CCN(C(=O)c2ccc(OC)c(F)c2)C1 (stereo unspecified)	x	x	n	x	x	x	x
CCCCCCCCCCCC1=C(O)C(=O)C=C(O)C1=O	n	n	n	52	n	46	76
OC[C@H]1O[C@H](c2nc(-c3nc(-c4cccc(-n5cccc5)c4)no3)cs2)C[C@@H]1O	x	x	n	x	x	x	x
CC(=O)c1c(O)cc(O)c(C(C)=O)c1O	n	n	n	n	n	x	x
CC(=O)C1=CCC(c2ccc(C)cc2)N(S(=O)(=O)c2ccc(Cl)cc2)C1 (stereo unspecified)	x	x	n	x	x	x	x
CC1(OC(=O)c2ccc(Cl)nc2)C(=O)C=C2C=C3CCCN3C=C2C1=O (stereo unspecified)	n	x	n	n	n	x	x
COCCn1cc(-c2csc(N)n2)c2ccccc21	54	n	n	60	n	n	n
COc1ccc(C(C)C)cc1-c1cccc2nncn12	x	x	n	x	x	x	x
N#Cc1ccccc1CN1C(=O)S/C(=C/c2cccn2-c2ccc(C(=O)O)cc2)C1=O	n	n	n	n	n	x	x
Cc1cc(C(=O)O)ccc1-n1c(C)ccc1C	47	-88	x	98	n	89	141
COc1ccc(NC(=O)c2c3c(nc4ccccc24)CCC3)cc1S(=O)(=O)N1CCOCC1	n	n	n	50	n	n	45
CCCN(C)C[C@H]1Oc2cc(C#Cc3ccc(F)cc3)ccc2S(=O)(=O)N([C@H](C)CO)C[C@@H]1C	x	x	n	x	x	x	x
O=C(O)/C(=C\c1ccc(Cl)c([N+](=O)[O-])c1)c1ccc(S(=O)(=O)N2CCCC2)s1	n	x	n	43	n	n	49
CCOC(=O)N1CC=C2C(C#N)=C(N)C(C#N)(C#N)[C@H](c3cccs3)C2C1 (stereo partly specified)	n	n	n	n	n	x	x
C[C@@H]1CNC(=O)c2c(C(=O)N[C@@H](Cc3c[nH]c4ccccc34)C(=O)OC(C)(C)C)ncn21	x	x	n	x	x	x	x
CC(C)C1Nc2ccc(C(=O)O)cc2C2C=CCC21 (stereo unspecified)	48	-54	n	82	n	36	48
CCOc1ccc(N/C(=C(/C(Cl)=C(Cl)Cl)[N+](=O)[O-])n2cncn2)cc1	92	-49	x	93	55	121	156
CCC1(C)Cc2c(sc3nc(SC)[nH]c(=S)c23)CO1 (stereo unspecified)	50	n	x	57	32	n	n
SMILES	Bcl-xL primary	MEX-5 binding	eLon inh	MCL1-BIM inh	GLD-1 RNA inh	Bcl-xL conf	MCL1 inh confirm
O=C(O)c1cc(-c2ccc(/C=C3\NC(=O)N(c4ccc(Cl)cc4)C3=O)o2)ccc1Cl	n	u	n	72	n	32	55
CC(Oc1ccc2ccc(=O)oc2c1)C(=O)NCCN1CCOCC1 (stereo unspecified)	n	n	n	n	n	x	x
CCOc1cc(Br)c(Br)c(C=Nc2ccc(NC(C)=O)cc2)c1O	31	n	n	44	n	71	116
CN(C)c1ccc(/C=C2\SC(=O)N(CC(O)Cn3c4ccccc4c4ccccc43)C2=O)cc1 (stereo unspecified)	133.0	u	n	79.7	133.4	n	n
COc1cccc(NC(=O)C(C)SCc2ccccc2)c1 (stereo unspecified)	n	n	n	n	n	x	x
CCOC(=O)c1ccc(CN2CCCC(C)(C(=O)NCCOC)C2)cc1 (stereo unspecified)	x	x	n	x	x	x	x
CCOC(=O)c1cnc2cc(C)ccn2c1=O	n	n	n	n	n	x	x
CC(C)Oc1ccc(S(=O)(=O)N2CCOCC2)cc1NC(=O)CSc1nnc(C2CC2)n1C	x	x	n	x	x	x	x
Cc1nn2c(=O)[nH]cnc2c1Cl	x	x	n	x	x	x	x
Cc1cc(C)n2c(=O)c3ccc(Cl)cc3nc2c1C#N	n	n	n	51.0	n	n	n

Source: PubChem BioAssay
